Test results: PubChem BioAssay (EPA / NIEHS)
Inconclusive results are not listed. Activity calls are given as the source filed them. The calls were made as follows: active = hit-call score of the fitted dose curve at least 0.9, where 1 is the maximum; inactive = score below 0.9.

read-out: ABC Transporter (ABCB11), ABCB11 (gene 8647); experiment: CLD_ABCB11_24hr: CellzDirect (CLD) Gene Expression Assay for ABC Transporter (ABCB11) at 24 hours (AID 2283674)
Experimental: CLD_24hr is a cell-based, multiplexed-readout assay that uses hepatocyte, a human liver primary cell, with measurements taken at 24 hours after chemical dosing in a 96-well plate.CLD_ABCB11_24hr is one of 16 assay component(s) measured or calculated from the CLD_24hr assay. It is designed to make measurements of mRNA induction, a form of inducible reporter, as detected with chemiluminescence signals by Quantitative Nuclease Protection Assay (qNPA) technology.Data from the assay component CLD_ABCB11_24hr was analyzed at the endpoint, CLD_ABCB11_24hr, in the positive analysis fitting direction relative to DMSO as the negative control and baseline of activity. Using a type of inducible reporter, gain-of-signal activity can be used to understand changes in the reporter gene as they relate to the gene ABCB11. Furthermore, this assay endpoint can be referred to as a primary readout. To generalize the intended target to other relatable targets, this assay endpoint is annotated to the transporter intended target family, where subfamily is ABC transporter.
Human hepatocyte cultures were treated daily for two consecutive days with fresh dosing solutions containing appropriate concentrations of the 320 ToxCast chemicals (chemical identities were blinded to CellzDirect and other ToxCast collaborators), vehicle control (0.2% DMSO), and positive control inducers as summarized in Table 1. Due to the large number of treatment groups and chemicals examined, the ToxCast chemicals were divided into two groups (spanning two independent cultures of hepatocytes from separate donor preparations (Hu778: ToxCast plates 1 and 2; Hu776: ToxCast plates 3 and 4). Each preparation of human hepatocyte cultures was treated with respective vehicle control, medium only control, set of six positive controls/reference chemicals for the five hepatic receptor pathways, and a subset of eight of the ToxCast chemicals (indoxacarb, pyrithiobac-sodium, norflurazon, cyhalofop-butyl, methomyl, thiram, acetochlor, and propiconazole). These replicate data, coupled with internal replicates designed within the blinded ToxCast chemical library, provided additional data to evaluate interindividual differences between hepatocyte preparations and their potential impact on chemical profiles.Cell morphology and integrity were evaluated using phase-contrast microscopy as an indicator of hepatocyte cell health (Tyson & Green, 1987). Cultures for each treatment group (i.e., media, vehicle [0.2% DMSO], positive control inducers [multiple concentrations], and the ToxCast chemicals [multiple concentrations]) were observed and cell morphology was assessed relative to vehicle control cultures at each harvest time point (0, 6, 24, or 48 h). […] Images were evaluated at the conclusion of the study to assess changes in cell integrity and account for the effects of chemical exposure on uncharacteristic changes in concentration-dependent gene expression profiles. The results from these determinations of apparent cytotoxicity were annotated (yes/no) alongside the corresponding qNPA data for reference.At the conclusion of each treatment period, hepatocyte cultures (96-well) were washed with 1 volume of HBSS, lysed by addition of 25 ul ArrayPlate lysis buffer (HTG, Tucson, AZ), and 70 ul/well of Denaturation Oil, denatured by incubation at 95C for 10 min, and frozen at approximately -70C until analysis by nuclease protection assay (qNPA) (Roberts et al., 2007). For qNPA analysis, cell lysates were thawed at 50C for approximately 30 min, qNPA probes were added, and samples were incubated at 95C for 10 min to begin the detection process by denaturing the target RNA, dissociating the duplexes and secondary structure hybridization. At the conclusion of the hybridization period, S1 nuclease reagent was added to each sample to digest all nonprotected nucleotides at 50C for 60-90 min. […]

Compound	outcome	AC50
CN(C)[C@@H]1C(=O)C(C(N)=O)=C(O)[C@@]2(O)C(=O)C3=C(O)c4c(O)cccc4[C@@](C)(O)[C@H]3[C@H](O)[C@@H]12	inactive	
CCc1cccc(CC)c1N(COC)C(=O)CCl	inactive	
CCOP(=S)(OCC)Oc1ccc2c(C)c(Cl)c(=O)oc2c1	inactive	
Cc1nn(-c2cc(NS(C)(=O)=O)c(Cl)cc2Cl)c(=O)n1C(F)F	inactive	
C=C(C)[C@H]1Cc2c(ccc3c2O[C@@H]2COc4cc(OC)c(OC)cc4[C@@H]2C3=O)O1	inactive	
O=C(O)c1cc(Oc2ccc(C(F)(F)F)cc2Cl)ccc1[N+](=O)[O-]	inactive	
COP(=O)(OC)C(O)C(Cl)(Cl)Cl (stereo not drawn)	inactive	
N#CSCSC#N	inactive	
S=C1NCCN1	inactive	
CNC(=O)ON=C(C)SC	inactive	
CCC(=NOC/C=C/Cl)C1=C(O)CC(C2CCOCC2)CC1=O (stereo not drawn)	inactive	
CCCOc1nn(C(=O)NS(=O)(=O)c2ccccc2C(=O)OC)c(=O)n1C	inactive	
CC1=NNC(=O)N(/N=C/c2cccnc2)C1	inactive	
CCOP(=O)(OCC)Oc1cc(C)nc(C(C)C)n1	inactive	
CC(=NC#N)N(C)Cc1ccc(Cl)nc1	inactive	
CNC(=O)ON=C(SC)C(=O)N(C)C	inactive	
CON=C(C(=O)OC)c1ccccc1CON=C(C)c1cccc(C(F)(F)F)c1	inactive	

Compound	outcome	AC50
CCOP(=S)(OCC)OC(Cl)C(Cl)(Cl)Cl (stereo not drawn)	inactive	
CN(C)NC(=O)CCC(=O)O	inactive	
COc1cc(OC)nc(Sc2cccc(Cl)c2C(=O)O)n1	inactive	
CC(C)=CC1C(C(=O)OCN2C(=O)C3=C(CCCC3)C2=O)C1(C)C (stereo not drawn)	inactive	
CCOC(=O)CC(SP(=O)(OC)OC)C(=O)OCC (stereo not drawn)	inactive	
CCOP(=S)(OCC)SCCSCC	inactive	
CC1(C(=O)Nc2ccc(O)c(Cl)c2Cl)CCCCC1	inactive	
CCOP(=S)(Oc1cnc(C(C)(C)C)nc1)OC(C)C (stereo not drawn)	inactive	
CC[C@H](C)[C@H]1O[C@]2(C=C[C@@H]1C)C[C@@H]1C[C@@H](C/C=C(\C)[C@@H](O[C@H]3C[C@H](OC)[C@@H](O[C@H]4C[C@H](OC)[C@@H](NC)[C@H](C)O4)[C@H](C)O3)[C@@H](C)/C=C/C=C3\CO[C@@H]4[C@H](O)C(C)=C[C@@H](C(=O)O1)[C@]34O)O2		205 nM (active)
CSc1nnc(C(C)(C)C)c(=O)n1N	inactive	
CCCCOC(=O)[C@@H](C)Oc1ccc(Oc2ccc(C#N)cc2F)cc1	inactive	
CCCSP(=O)(OCC)SCCC	inactive	
COc1cccc(C(=O)NN(C(=O)c2cc(C)cc(C)c2)C(C)(C)C)c1C	inactive	
C#CC(C)(C)NC(=O)c1cc(Cl)cc(Cl)c1	inactive	
CCOP(=O)(SC(C)CC)N1CCSC1=O (stereo not drawn)	inactive	
CCCCOC(=O)c1ccccc1C(=O)O	inactive	
